Assay outcomes as filed in PubChem.
TrxR1 substrate = substrates of rat thioredoxin reductase 1 | O89049 | purified TrxR1 substrate turnover, NADPH consumption readout | Potency, µM (highest dose often 114 µM), without a hit: at the top dose activity change, negative = substrate turnover | hit rate 0.01% among 390,000; further: nearly all actives have a fitted effect of over 50% in size
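Rat TrxR1, dispensed at 90 nM, was prereduced with 400 uM NADPH (final) for 5 min at ~22 deg C, then incubated with compound 15 min before 400 uM selenite. A first-read NADPH fluorescence drop versus no-compound background flagged substrates.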
GLS inh = inhibitors of human glutaminase (GLS) | O94925 | Potency, µM (series often up to 45.5 µM), for the others: at the highest dose activity change, negative = inhibition, most hits filed as inhibitors | hit rate 0.21% among 410,000 | GLS enzymatic activity, qHTS titration
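Two-point fluorescence kinetic (t0, 30 min RT) for hKGA; glutamate detected via glutamate oxidase–HRP–Amplex Red. Substrate: 1 mM L-glutamine solution; buffer 45 mM KH2PO4, pH 8.2.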
mIDH1 inhibitor = inhibitors of human mutant IDH1 R132H; O75874; IDH1-R132H enzyme, NADPH consumption, diaphorase/resazurin fluorescence; Potency, µM (series often up to 76.6 µM), for the others: at the highest dose activity change, negative = inhibition, hits mostly inhibitors; hit rate 0.093% among 390,000; AID 602179; further: nearly all actives have a fitted effect of over 65% in size
Target sequence (O75874 whole entry R132H, stated change not applied): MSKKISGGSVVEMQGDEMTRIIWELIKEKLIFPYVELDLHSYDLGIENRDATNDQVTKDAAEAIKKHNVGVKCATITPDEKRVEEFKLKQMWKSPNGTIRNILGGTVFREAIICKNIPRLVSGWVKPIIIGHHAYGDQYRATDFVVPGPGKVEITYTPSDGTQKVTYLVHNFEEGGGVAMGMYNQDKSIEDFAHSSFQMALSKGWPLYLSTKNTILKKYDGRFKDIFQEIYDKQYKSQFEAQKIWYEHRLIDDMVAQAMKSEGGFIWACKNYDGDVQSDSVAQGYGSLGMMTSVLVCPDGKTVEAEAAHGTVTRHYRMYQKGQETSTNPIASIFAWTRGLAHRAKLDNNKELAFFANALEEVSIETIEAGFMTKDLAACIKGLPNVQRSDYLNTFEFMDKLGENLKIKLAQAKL
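IDH1-R132H (0.5 ug/mL) preincubated 30 min with compound, then NADPH (0.016 mM) and alpha-KG (2 mM) added; 80 min at RT, pH 7.5. Remaining NADPH coupled via diaphorase/resazurin to fluorescence (540/590 nm); concentration-response curves normalized to no-enzyme control.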
TrxR1 inh = rat TrxR1 inhibition. O89049. recombinant rTrxR1, NADPH fluorescence consumption, selenite substrate. hit rate 1% among 390,000. Potency, µM (doses to about 114 µM), without a hit: top-dose activity change, negative = inhibition, actives largely listed as inhibitors; further: nearly all actives have a fitted effect of over 65% in size
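Rat TrxR1 (90 nM in the dispensed reagent) was pre-reduced with 400 uM NADPH for 5 min at room temperature, then incubated with compound for 15 min. After 400 uM selenite was added, NADPH fluorescence (Ex 340/Em 450 nm) was followed for 8 min.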
The depositor's hits bear a star; i = inactive; u = inconclusive; x = not tested or not shown; ! = not confirmed by another sample; [ ] = remark or other dose. The list is not random: actives were taken first. Their share in the collection is about 1.2%. The call rests on the fitted dose curve; in most records, active means well fitted curve in the direction sought with a large enough effect; inconclusive means small, poorly fitted or top-dose-only effect, or another doubt; inactive means no such curve, though single readings can be large; an effect the other way counts as inactive or inconclusive. On the % scale 0 is the no-effect control and ±100 the full control effect; potency means the concentration at half of the fitted maximal effect.

SMILES	TrxR1 substrate	GLS inh	mIDH1 inhibitor	TrxR1 inh
c1ccc(-c2c(-c3ccccc3)n(Cc3ccco3)c3ncnc(NCCCn4ccnc4)c23)cc1	55%	-3%	29µM*	u
O=C1SC(Nc2ccccc2)C(=O)N1c1ccccc1 (stereo not drawn)	-7%	x	x	-2%
Oc1ccccc1C1Nc2cccc3cccc(c23)N1	11%[57.1 µM]	8%	6%	-39%
Cc1ccc(N2C(=O)N(CC(=O)Nc3cccc(Cl)c3)C(=O)C2C)cc1 (stereo not drawn)	-6%	5%	5%	-10%
Cn1cc(S(=O)(=O)N2CCOCC2)cc1C(=O)Nc1cccc(C#N)c1	4%[57.1 µM]	15%	12%	21%[57.1 µM]
COC(=O)c1ccc(C(C2C(=O)CC(C)(C)CC2=O)C2C(=O)CC(C)(C)CC2=O)cc1	-2%[57.1 µM]	-4%	2%	-46%
O=C(NCCc1nc2ccccc2n1Cc1ccccc1)c1ccco1	24%	-8%	10%	26%
O=C(CSc1ccc(-c2ccco2)nn1)NCCc1ccccc1	3%	-10%	-1%	18µM*
Cc1c(F)cccc1Cn1cnc2c(cnn2C(C)(C)C)c1=O	-8%	x	x	3%
O=C(N/N=C/c1ccoc1)c1cc(O)cc(O)c1	-4%	13µM*	1%	-16%
O=C(CNC(=O)OCc1ccccc1)Oc1ccc2ccc(=O)oc2c1	251%	19%	0%	25µM*
Cc1cc(C)cc(N2C(=O)c3nccnc3C2=O)c1	-2%	-3%	4%	6%
O=[N+]([O-])c1ccccc1C1Nc2cccc3cccc(c23)N1	-4%	8.9µM*	5%	79µM*
COc1ccc(-c2nc(SCC(=O)c3ccc(OC)c(Br)c3)n[nH]2)cc1	8%	0%	13%	12%
O=C(C=Cc1ccco1)c1ccco1	13%[57.1 µM]	52%	0%	14µM*
Cn1cnc([N+](=O)[O-])c1Sc1nnc(-c2cccnc2)n1C	6%[57.1 µM]	-7%	0%	0.63µM*
Nc1ccc(-c2ccc(C(=O)O)s2)cn1	i	-4%	-1%	16µM*
Cc1ccccc1C(=O)NC1CCS(=O)(=O)C1 (stereo not drawn)	1%	0%	-1%	8%
COc1ccc(NC(=O)CCS(=O)(=O)c2nc(-c3cccs3)cc(C(F)(F)F)n2)cc1OC	-5%[2.29 µM]	3%	14%	25µM*
COc1ccc(COC(=O)CCCN=C2NS(=O)(=O)c3ccccc32)cc1F	x	1%	-1%	x
COc1ccc2c(N)c(C(=O)NN)[nH]c2c1	9%[57.1 µM]	13µM*	2%	4%[57.1 µM]
COc1ccc(Br)cc1[C@@H]1Nc2ccc(C(=O)O)cc2[C@@H]2C=CC[C@@H]21	0%	u	-3%	-19%
CCN(CC)c1ccc(/C=C2\CCC(/C=N/NC(=O)c3ccc(=O)n(C)c3)=C2N2CCOCC2)cc1	-8%[57.1 µM]	7.1µM*	5%	-6%[57.1 µM]
CCn1c(SCC(=O)NCc2ccco2)nnc1-c1ccc(N(C)C)cc1	-2%	x	x	-9%
Cc1c(CC(=O)NCC(=O)O)c(=O)oc2cc3c(cc12)CCC(C)(C)O3	484%	0%	7%	-1%
SMILES	TrxR1 substrate	GLS inh	mIDH1 inhibitor	TrxR1 inh
C#CCn1c(=O)n(-c2cccc(Cl)c2C)c(=O)c2c3c(sc21)CN(C(C)=O)CC3	1%	2%	-10%	3%
CCOc1cc(CNCc2ccccc2)ccc1OCc1ccc(Cl)cc1	7%	-1%	6%	16%
CCOc1cccc(CNc2ccc(O)cc2)c1OCc1ccc(Cl)cc1	-12%	14%	8%	45µM*
CCOc1cccc(/C=N/NC(=O)CC2C(=O)NN=C2C)c1O (stereo not drawn)	8%[57.1 µM]	5.6µM*	7%	11%[57.1 µM]
O=C(O)c1cccc(-c2ccc(/C=c3/sc4nc5ccccc5n4c3=O)o2)c1	0%	13µM*	-2%	26%
CC(=O)Nc1ccc(N(C(=O)Cn2nnc3ccccc32)C(C(=O)NCc2ccccc2)c2ccc(C)cc2)cc1 (stereo not drawn)	0%	3%	-6%	15%
CC(C)(C)OC(=O)NCCC(=O)Oc1ccc2ccc(=O)oc2c1	102%	13%	0%	50µM*
NC(=O)/C(=C/c1ccco1)NC(=O)c1ccc(Br)o1	-4%	9%	0%	11µM*
COc1cc(/C=C2/C(C)=C(C#N)c3nc(N)c(C#N)c(C)c32)ccc1OCC(=O)O	10%[57.1 µM]	-11%	-21%	-66%
C=CCn1c(O)c(N=NC(=O)CNC(=O)/C=C/c2ccco2)c2ccccc21	-2%	-21%	-16%	14µM*
CCn1c(=O)c2sccc2n2c(CCC(=O)Nc3ccc(OC)cc3OC)nnc12	4%	0%	-2%	11%
CNCc1cc(C)n(-c2cc(S(=O)(=O)N3CCOCC3)ccc2N2CCCC2)c1C	x	-7%	-1%	x
Cc1ccc2c(c1)CC1(CN2C)C(=O)OC(C)(C)OC1=O	2%	7%	11%	20µM*!
C[C@@H](C(=O)O)c1ccc(C2CCCCC2)c2ccccc12	x	1%	x	x
COc1ccc(NC(=O)c2cc3c(COC(C)=O)cnc(C)c3oc2=Nc2cccc(C(=O)O)c2)c(OC)c1	3%[57.1 µM]	10µM*	-15%	13%
Cc1ccccc1NC(=O)c1nc(S(=O)(=O)Cc2ccccc2F)ncc1Cl	19%	x	x	3.5µM*
O=C(CCSc1ccc(Cl)cc1)c1ccco1	4%	5%	-1%	10µM*
O=c1c(CO)cc(CO)cc(CO)c1O	-12%	-4%	0%	-17%
CC(=O)Nc1cccc(NC(=S)Nc2cccc(Cl)c2Cl)c1	0%[57.1 µM]	0%	4%	32µM*
O=C(Nc1ccc(Cl)cc1)Nc1ccc(Cl)c(C(F)(F)F)c1	x	3%	x	x
COc1cc(C(=O)N/N=C/c2ccc(OC(=O)c3ccccc3)c(OC)c2)ccc1O	-7%	-5%	3%	6%
Cc1ccc(Cn2c(=S)[nH]c3ccc(N4CCOCC4)cc3c2=O)o1	5%	-6%	6%	4.5µM*
O=c1c(-c2c(O)cc(O)c3c2O[C@H](c2ccc(O)cc2)CC3)c(-c2ccc(O)cc2)oc2cc(O)cc(O)c12	1%	13%	-22%	8%
Cc1cccc(C(=O)NC(=S)Nc2ccc(S(=O)(=O)N3CCN(C)CC3)cc2)c1	-4%	4%	4%	u
COc1cccc(/C=C2/CCC(CN(C)C)C2=O)c1 (stereo not drawn)	9%[11.4 µM]	-30%	-13%	1.1µM*
SMILES	TrxR1 substrate	GLS inh	mIDH1 inhibitor	TrxR1 inh
Cc1cc2ccccn2c1C(=O)c1ccc(N/N=C/c2ccc(C(=O)O)cc2)c([N+](=O)[O-])c1	-2%	10µM*	6%	13%
COC(=O)C1=C(NC(=O)COc2ccc3ccccc3c2)CCS1	30%	12%	2%	79µM*
CCOc1ccc(OC(=O)c2c(-c3ccccc3Cl)noc2C)cc1	-7%[57.1 µM]	-7%	-10%	7%[57.1 µM]
Cc1cc(C)c(NC(=O)CSc2ccc(-c3sc(-c4ccccc4)nc3C)nn2)c(C)c1	22%	8%	-13%	12%
CC(C)c1nnc(NC(=O)c2nc(S(=O)(=O)Cc3ccccc3)ncc2Cl)s1	-2%	2%	3%	50µM*
O=S1(=O)c2ccc(Br)cc2N2CC[C@H](C2)N1Cc1ccc(Cl)cc1	-2%	4%	4%	u
